Data on 32 compounds can be found in PubChem BioAssay.

Unmarked numbers belong to inactive results. Active and inactive are the calls of the source. Rule as the data show it, unless noted: active = inhibition above about 30%; inactive = the rest.

In general, inhibition refers to the drop in the measured response relative to a control, in per cent.

Assay [1] concerns the target Nuclear receptor coactivator 3 (Homo sapiens) (UniProt Q9Y6Q9). Briefly: NCOA3 GAL4-fusion reporter inhibition – cell-based, luminescence, quadruplicate, confirmation (AID 588792;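 active = mean inhibition over 43.08%, the solvent-only control mean plus 3 SD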;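 also: 0% = DMSO treated cells and 100% = gossypol at 36 µM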). Particulars: HEK293 GAL4-SRC3 luciferase reporter, at 3.6 µM, hits give high values.
Assay [2] concerns transactivating tegument protein VP16 (Human herpesvirus 1), Gal4-VP16 luciferase reporter. Briefly: repression of VP16-driven luciferase reporter – cell-based, luminescence, high throughput, counter-screen for SRC3 inhibitor project (AID 588794). Particulars: mammalian cells, at 3.6 µM, hits give high values. In general terms: Reporter assays use an easily measured gene product as a stand-in for the process of interest.

Nuclear receptor coactivator 3 (Homo sapiens), sequence (Q9Y6Q9 whole entry, looked up, the tested form may be a part): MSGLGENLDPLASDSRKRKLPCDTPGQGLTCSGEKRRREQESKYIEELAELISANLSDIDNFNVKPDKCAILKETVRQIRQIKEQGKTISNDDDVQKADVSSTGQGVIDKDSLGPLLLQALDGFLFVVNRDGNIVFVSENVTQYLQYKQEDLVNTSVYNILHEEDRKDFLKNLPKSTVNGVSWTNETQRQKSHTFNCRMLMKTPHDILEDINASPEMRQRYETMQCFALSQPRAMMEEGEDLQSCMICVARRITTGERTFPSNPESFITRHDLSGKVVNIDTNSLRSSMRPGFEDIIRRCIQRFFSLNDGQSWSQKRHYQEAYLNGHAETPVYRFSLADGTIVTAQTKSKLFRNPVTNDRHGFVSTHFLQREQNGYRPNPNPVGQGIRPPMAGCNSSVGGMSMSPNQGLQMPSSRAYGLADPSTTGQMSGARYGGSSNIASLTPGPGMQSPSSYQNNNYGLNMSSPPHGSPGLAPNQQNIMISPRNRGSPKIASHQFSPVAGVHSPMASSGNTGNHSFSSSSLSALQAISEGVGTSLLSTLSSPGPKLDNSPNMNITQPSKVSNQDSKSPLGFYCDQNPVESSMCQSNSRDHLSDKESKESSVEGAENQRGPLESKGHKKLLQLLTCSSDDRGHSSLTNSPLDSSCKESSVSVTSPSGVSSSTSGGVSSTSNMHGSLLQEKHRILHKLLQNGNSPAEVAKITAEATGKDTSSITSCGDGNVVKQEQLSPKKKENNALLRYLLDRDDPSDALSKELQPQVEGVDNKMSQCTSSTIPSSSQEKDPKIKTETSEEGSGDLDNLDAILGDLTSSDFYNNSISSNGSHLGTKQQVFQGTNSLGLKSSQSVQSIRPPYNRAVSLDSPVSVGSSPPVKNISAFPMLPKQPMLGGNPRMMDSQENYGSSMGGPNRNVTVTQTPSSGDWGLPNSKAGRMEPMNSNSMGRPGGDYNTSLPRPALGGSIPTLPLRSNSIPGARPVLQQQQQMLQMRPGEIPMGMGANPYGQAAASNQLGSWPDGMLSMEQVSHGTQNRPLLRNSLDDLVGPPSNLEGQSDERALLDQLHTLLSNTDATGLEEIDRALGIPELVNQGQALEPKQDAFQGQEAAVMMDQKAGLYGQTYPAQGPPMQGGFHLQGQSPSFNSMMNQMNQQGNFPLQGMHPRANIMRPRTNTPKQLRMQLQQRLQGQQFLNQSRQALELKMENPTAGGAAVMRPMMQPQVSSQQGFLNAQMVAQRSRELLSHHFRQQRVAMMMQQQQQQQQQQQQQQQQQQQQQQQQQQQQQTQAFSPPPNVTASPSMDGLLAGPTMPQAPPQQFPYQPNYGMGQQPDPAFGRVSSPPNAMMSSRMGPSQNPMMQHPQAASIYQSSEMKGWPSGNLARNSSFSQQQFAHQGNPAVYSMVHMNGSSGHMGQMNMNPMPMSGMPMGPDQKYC

Consider `Cc1ccc(-c2nc(CS(=O)CC(=O)NCCCN3CCN(Cc4ccccc4)CC3)c(C)o2)cc1` (centres undefined), for which the figures for the inhibition in assay [1] and in assay [2] were 20.1% and 8.49%, respectively.
The corresponding values for `CN(C)c1ccc(C=c2c3cc([N+](=O)[O-])ccc3n3c2cc(-c2ccccc2)[n+]3C)cc1` are 38.4% and 56.7% (active).
Take `O=[N+]([O-])c1ccccc1NC1CCN(Cc2ccccc2)CC1`: the inhibition in assay [1] was -4.81%; in assay [2] it was 0.87%.
On the same counts, the results for `O=C1N=c2ccccc2=C1c1sc(=O)[nH]c1O` are -3.29% and 2.71%.
On to `Brc1ccc2ncc3ccccc3c2c1`, for which the values for the inhibition in assay [1] and in assay [2] were 40.2% and 19.1%, respectively.
The corresponding values for `COc1cc(/C=C/c2cc(C(F)(F)F)[nH]c(=O)n2)cc(OC)c1OC` are 16.9% and 40.6% (active).
The corresponding values for `CC(=O)c1ccc(Nc2c3c(nc4ccccc24)CCCC3)cc1` are 32.7% and -3.62%.
Turning to `O=C(NC1CCCC1)C(c1ccncc1)N(Cc1ccccc1)C(=O)Cc1cccs1` (centres undefined), the values for the inhibition in assay [1] and in assay [2] were 2.62% and -0.83%, respectively.
On to `CCCCc1c(O)nc(SCC(=O)NCC2CCCO2)[nH]c1=O` (centres undefined), for which the inhibition in assay [1] was -3.37%; in assay [2], 6.46%.
For the compound `Cc1cc2[nH]c3c4ccccc4nc(C)c3c2cc1C`, the results for the inhibition in assay [1] and in assay [2] were 20.5% and 33.8% (active), respectively.
On the same counts, the results for `CC(C)(C)CNC(=O)[C@]1(C)CCC[C@@]2(C)C3CC[C@@]4(C)C[C@]3(CCC21)CC4=O` (some centres undefined) are 9.18% and 17.9%.
With `CCCC(C(=O)NC(C)(C)C)N(C(=O)c1snc(C(N)=O)c1N)c1ccc2c(c1)OCCO2` (centres undefined), the inhibition in assay [1] was 15.9%; in assay [2], 2.4%.
Consider `CCc1[nH]nc2c1C(C1C=CCCC1)C(C#N)=C(N)O2` (centres undefined), for which the results for the inhibition in assay [1] and in assay [2] were 24.7% and 21.2%, respectively.
On the same counts, the results for `CC(C)NC(=O)N(C)C[C@H]1Oc2ccc(NS(=O)(=O)c3ccc(Cl)cc3)cc2CC(=O)N([C@@H](C)CO)C[C@@H]1C` are 5.62% and -1.86%.
The corresponding values for `Cc1cccc(OC(=O)NCCOC(=O)N(O)c2ccc(Cl)cc2)c1` are 4.94% and -5.77%.
`Cc1ccc(S(=O)(=O)NCC(=O)N(c2ccccc2)C(C(=O)NCc2ccccc2)c2ccco2)cc1` (centres undefined): the inhibition was -2.76% in assay [1] and 4.99% in assay [2].
On the same counts, the results for `COc1cccc(/C=N/Nc2ncnc(Cl)c2N)c1O` are 78.1% (active) and 71.7% (active).
Regarding `CCOC(=O)Cc1[nH]nc2c1C(c1cccc(OC)c1OC)C(C#N)=C(N)O2` (centres undefined), the figures for the inhibition in assay [1] and in assay [2] were -9.29% and 0.25%, respectively.
Consider `Cc1ccnc(OC(C(=O)O)C(OCc2ccccc2)(c2ccccc2)c2ccc(C(F)(F)F)cc2)n1` (centres undefined), for which the inhibition in assay [1] is 8.84%; in assay [2], 12.4%.
The corresponding values for `CCOC(=O)c1c(C)[nH]c(C(=O)N/N=C\c2ccccc2O)c1C` are 11.6% and 12.8%.
On the same counts, the results for `O=C(OC1C2CCC1C1CN(CCc3ccccc3)CC12)c1ccccc1` (centres undefined) are 11.2% and 18%.
On the same counts, the results for `CCc1nc2ccccc2c(=O)n1NCCc1ccccc1` are -4.18% and 2.67%.
`COc1cc(OC)cc(-c2nn[nH]n2)c1`: the figures for the inhibition in assay [1] and in assay [2] were -10.5% and -1.27%, respectively.
The corresponding values for `CCCN1CCN(C2CCCCC2NS(=O)(=O)c2ccccc2)CC1` (centres undefined) are -7.15% and -2.22%.
On the same counts, the results for `Cc1cccc(C2(c3cccc(C)c3)CC2C(=O)Nc2ccc([N+](=O)[O-])cc2O)c1` (centres undefined) are 7.2% and 8.99%.
The corresponding values for `COc1ccc(NC(=O)c2ccc(-c3ccccc3)cc2)cc1S(=O)(=O)N1CCOCC1` are 12% and 34.6% (active).
`C=C[C@@H]1c2c(F)cccc2N(S(=O)(=O)c2ccc(C)cc2)[C@H](c2ccc(OC(C)=O)cc2)C1(C#N)C#N`: the figures for the inhibition in assay [1] and in assay [2] were 10.4% and 3.61%, respectively.
Regarding `O=C(Nc1nc(-c2ccccn2)cs1)c1ccc(F)c(S(=O)(=O)N2CCOCC2)c1`, the results for the inhibition in assay [1] and in assay [2] were 28% and 33.5% (active), respectively.
For `COc1ccc(CCNC(=O)COC(=O)Cc2cccc3ccccc23)cc1`, the inhibition in assay [1] was -2.4%; in assay [2], -9.98%.
The corresponding values for `CCCCn1c(/N=C/c2ccc(N(C)C)cc2)nc2ccccc21` are -1.05% and -4%.
The corresponding values for `CCN(CC)S(=O)(=O)c1cccc(NC(=O)Nc2cccc(C(F)(F)F)c2)c1` are 13.9% and 18%.
With `COc1ccccc1NC(=O)Nc1nnc(Cc2ccccc2F)s1`, the values for the inhibition in assay [1] and in assay [2] were 5.82% and 20.4%, respectively.
